Test results: the supplement of paper PMC11732987, “Enantioselective OTUD7B fragment discovery through chemoproteomics screening and high-throughput optimisation” (Communications Chemistry, 2025)

Assays:
Experiment in all cases: log2 ratio of Biotin-Ahx-Ub-VS probe labelling (fragment/DMSO); higher = less target engagement (more negative = stronger competition), active = hit call of the paper (q ≤ 0.05, log2 ratio ≤ -1)
Details in all cases: compound concentration: 200 uM; treatment time: 3 h
USP16 = USP16 (UniProt Q9Y5T5)
USP16, sequence (Q9Y5T5 whole entry, looked up, the tested form may be a part): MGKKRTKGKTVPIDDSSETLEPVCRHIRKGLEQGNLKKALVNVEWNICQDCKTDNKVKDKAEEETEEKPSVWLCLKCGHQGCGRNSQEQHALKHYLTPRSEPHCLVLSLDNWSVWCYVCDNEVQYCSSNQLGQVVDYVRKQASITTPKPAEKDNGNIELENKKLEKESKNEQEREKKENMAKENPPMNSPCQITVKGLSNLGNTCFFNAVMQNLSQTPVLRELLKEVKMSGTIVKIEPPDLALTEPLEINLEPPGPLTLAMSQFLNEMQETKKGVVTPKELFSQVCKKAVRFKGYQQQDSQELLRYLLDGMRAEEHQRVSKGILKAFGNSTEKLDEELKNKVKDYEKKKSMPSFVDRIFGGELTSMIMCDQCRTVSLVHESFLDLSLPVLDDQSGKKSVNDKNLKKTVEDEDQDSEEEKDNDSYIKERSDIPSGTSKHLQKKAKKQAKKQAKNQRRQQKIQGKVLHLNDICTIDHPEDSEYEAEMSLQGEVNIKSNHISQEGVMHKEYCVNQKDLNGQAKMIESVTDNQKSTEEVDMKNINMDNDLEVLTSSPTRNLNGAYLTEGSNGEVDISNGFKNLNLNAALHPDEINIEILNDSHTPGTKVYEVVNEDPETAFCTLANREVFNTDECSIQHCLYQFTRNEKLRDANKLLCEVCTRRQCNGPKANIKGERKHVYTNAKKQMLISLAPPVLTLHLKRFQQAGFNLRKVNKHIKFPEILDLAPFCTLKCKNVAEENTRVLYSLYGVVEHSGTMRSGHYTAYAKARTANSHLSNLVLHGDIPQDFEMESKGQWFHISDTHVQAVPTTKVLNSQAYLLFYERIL
How it was run: (§1)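 Global-median-normalised Spectronaut label-free quantities were compared by unpaired t-test, and values are average log2 ratios of fragment over vehicle. Only proteins with ≥2 unique peptides were used. HEK293T lysate (495 µg per sample) was treated in triplicate with fragment at 200 µM or vehicle for 3 h and then with Biotin-Ahx-Ub-VS at 0.5 µM final for 1 h. Labelled DUBs were then NeutrAvidin-enriched, digested with LysC and trypsin, and run by diaPASEF LC-MS/MS.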

USP19 = molecular target: T1, USP19 (UniProt O94966)
T1 sequence (whole entry): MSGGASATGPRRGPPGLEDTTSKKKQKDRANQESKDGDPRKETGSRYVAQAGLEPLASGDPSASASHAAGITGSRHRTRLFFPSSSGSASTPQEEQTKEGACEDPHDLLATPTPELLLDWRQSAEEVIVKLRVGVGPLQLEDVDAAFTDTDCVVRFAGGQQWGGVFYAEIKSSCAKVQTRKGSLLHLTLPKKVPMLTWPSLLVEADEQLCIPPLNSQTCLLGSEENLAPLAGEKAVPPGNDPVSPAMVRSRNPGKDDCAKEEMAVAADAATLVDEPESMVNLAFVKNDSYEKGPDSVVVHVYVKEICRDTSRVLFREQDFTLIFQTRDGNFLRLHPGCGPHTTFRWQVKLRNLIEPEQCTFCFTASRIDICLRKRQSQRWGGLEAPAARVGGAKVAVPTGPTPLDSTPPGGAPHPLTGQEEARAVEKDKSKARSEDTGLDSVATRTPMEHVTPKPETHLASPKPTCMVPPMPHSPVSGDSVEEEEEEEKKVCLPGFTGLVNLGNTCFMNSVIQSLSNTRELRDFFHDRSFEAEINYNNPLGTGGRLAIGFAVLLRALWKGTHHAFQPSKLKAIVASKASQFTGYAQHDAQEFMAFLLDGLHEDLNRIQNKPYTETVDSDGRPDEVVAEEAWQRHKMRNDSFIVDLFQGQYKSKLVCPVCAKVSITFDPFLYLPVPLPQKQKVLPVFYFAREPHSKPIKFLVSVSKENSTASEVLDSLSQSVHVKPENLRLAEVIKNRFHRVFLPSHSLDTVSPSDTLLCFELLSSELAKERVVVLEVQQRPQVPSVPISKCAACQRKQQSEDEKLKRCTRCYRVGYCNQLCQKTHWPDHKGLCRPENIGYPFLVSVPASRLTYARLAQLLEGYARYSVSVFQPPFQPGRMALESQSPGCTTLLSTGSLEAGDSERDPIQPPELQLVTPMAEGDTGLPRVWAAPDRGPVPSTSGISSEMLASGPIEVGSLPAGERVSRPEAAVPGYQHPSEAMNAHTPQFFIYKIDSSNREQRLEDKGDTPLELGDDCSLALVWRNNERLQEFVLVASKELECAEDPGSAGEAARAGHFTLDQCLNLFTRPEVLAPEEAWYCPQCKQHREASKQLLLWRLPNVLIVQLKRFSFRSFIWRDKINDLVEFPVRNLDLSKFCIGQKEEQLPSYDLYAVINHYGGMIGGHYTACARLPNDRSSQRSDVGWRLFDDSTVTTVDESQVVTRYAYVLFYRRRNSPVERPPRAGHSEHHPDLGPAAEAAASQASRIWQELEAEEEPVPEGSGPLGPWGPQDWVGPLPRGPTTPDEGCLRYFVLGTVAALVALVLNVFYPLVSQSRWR
How it was run: as §1

USP24 = USP24 (UniProt Q9UPU5)
USP24, sequence (Q9UPU5 whole entry): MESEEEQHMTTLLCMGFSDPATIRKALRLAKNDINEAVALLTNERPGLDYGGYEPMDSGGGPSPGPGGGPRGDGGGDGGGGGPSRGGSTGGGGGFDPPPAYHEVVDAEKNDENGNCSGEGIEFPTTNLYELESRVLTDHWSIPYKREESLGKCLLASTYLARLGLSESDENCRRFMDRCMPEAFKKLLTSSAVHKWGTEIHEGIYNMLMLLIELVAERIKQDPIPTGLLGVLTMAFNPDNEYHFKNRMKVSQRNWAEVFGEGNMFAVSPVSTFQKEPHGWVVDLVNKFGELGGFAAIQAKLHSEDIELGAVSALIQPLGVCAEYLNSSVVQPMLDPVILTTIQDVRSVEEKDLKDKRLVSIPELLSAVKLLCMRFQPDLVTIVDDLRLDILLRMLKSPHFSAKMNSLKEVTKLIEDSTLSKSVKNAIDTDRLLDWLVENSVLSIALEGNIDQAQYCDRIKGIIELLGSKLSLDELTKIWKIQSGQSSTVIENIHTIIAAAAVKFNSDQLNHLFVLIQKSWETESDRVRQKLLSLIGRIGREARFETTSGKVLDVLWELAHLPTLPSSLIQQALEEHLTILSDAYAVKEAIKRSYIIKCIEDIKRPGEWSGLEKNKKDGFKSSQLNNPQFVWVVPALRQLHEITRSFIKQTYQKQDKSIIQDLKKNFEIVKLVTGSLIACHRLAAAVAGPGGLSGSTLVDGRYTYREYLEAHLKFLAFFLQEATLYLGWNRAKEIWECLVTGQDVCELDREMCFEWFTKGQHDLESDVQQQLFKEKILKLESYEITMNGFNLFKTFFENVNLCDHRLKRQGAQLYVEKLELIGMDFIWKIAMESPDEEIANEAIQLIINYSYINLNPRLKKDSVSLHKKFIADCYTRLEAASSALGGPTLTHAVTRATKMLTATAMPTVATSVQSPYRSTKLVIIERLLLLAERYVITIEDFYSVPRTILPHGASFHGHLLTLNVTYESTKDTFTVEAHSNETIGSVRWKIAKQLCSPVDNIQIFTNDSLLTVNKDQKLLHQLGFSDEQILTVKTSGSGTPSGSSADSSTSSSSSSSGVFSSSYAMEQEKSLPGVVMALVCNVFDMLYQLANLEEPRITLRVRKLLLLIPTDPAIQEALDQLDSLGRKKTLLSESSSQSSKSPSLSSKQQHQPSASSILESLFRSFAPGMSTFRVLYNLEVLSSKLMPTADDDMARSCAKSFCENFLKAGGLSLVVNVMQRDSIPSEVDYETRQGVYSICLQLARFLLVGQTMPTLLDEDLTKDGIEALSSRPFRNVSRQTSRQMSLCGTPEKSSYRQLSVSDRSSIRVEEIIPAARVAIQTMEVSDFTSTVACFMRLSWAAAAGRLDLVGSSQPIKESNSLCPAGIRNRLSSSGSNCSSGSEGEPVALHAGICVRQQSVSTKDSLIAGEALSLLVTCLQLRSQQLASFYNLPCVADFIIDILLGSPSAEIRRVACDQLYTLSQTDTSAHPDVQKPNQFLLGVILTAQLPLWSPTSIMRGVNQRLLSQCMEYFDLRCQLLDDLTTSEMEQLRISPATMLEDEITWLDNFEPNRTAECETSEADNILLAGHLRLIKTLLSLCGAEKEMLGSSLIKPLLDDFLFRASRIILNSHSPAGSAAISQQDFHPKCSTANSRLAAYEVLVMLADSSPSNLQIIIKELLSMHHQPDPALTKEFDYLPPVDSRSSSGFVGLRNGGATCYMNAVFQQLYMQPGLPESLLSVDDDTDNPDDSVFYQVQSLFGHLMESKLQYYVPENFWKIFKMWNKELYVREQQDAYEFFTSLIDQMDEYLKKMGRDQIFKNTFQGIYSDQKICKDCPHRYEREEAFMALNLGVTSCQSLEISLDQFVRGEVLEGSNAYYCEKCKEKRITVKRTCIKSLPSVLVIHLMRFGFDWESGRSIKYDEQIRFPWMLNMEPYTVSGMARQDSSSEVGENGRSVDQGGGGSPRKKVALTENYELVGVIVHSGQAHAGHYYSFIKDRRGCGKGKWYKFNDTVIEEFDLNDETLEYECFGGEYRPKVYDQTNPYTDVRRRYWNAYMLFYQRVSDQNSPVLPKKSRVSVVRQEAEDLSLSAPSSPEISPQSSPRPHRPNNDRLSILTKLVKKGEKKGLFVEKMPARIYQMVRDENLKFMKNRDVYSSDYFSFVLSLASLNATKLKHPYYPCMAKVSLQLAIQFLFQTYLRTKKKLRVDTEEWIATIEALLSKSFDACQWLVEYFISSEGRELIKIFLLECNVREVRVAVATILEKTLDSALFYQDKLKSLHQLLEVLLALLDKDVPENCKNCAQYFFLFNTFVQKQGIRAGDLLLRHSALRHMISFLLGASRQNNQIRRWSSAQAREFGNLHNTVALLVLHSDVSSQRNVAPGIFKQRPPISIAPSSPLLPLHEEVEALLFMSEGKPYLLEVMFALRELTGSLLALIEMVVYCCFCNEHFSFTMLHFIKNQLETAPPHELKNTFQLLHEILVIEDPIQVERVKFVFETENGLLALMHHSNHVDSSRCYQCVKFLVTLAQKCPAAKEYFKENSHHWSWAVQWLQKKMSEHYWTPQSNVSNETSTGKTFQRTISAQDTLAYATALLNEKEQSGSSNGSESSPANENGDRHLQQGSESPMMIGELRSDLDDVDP
How it was run: as §1

USP25 = molecular target: T2, USP25 (UniProt Q9UHP3)
T2 sequence (whole entry): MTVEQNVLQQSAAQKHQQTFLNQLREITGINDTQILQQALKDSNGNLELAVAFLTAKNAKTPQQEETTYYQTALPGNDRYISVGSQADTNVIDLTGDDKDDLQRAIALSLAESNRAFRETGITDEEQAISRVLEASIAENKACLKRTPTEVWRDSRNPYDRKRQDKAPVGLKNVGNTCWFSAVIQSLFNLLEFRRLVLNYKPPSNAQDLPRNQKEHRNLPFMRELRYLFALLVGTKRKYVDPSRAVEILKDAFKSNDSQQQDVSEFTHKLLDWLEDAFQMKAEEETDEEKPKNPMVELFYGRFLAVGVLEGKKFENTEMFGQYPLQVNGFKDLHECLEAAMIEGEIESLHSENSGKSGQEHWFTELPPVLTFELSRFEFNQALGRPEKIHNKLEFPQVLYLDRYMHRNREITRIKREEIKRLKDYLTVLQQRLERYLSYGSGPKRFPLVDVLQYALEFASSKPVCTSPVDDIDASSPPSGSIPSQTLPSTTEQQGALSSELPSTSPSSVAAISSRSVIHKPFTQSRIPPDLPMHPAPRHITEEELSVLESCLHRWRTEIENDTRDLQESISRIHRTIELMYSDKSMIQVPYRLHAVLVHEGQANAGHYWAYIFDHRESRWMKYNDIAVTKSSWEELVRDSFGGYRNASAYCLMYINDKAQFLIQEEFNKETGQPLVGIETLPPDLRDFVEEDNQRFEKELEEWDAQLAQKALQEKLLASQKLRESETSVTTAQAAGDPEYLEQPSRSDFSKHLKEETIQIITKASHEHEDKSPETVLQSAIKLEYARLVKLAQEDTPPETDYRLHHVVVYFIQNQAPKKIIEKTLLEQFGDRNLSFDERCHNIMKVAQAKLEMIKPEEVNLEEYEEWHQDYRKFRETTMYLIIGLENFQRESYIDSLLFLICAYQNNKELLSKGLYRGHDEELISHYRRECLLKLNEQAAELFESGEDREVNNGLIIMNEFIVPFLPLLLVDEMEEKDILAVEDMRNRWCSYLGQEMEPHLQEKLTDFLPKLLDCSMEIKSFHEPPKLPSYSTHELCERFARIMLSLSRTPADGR
How it was run: as §1

USP28 = molecular target: T3, USP28 (UniProt Q96RU2)
T3 sequence (whole entry): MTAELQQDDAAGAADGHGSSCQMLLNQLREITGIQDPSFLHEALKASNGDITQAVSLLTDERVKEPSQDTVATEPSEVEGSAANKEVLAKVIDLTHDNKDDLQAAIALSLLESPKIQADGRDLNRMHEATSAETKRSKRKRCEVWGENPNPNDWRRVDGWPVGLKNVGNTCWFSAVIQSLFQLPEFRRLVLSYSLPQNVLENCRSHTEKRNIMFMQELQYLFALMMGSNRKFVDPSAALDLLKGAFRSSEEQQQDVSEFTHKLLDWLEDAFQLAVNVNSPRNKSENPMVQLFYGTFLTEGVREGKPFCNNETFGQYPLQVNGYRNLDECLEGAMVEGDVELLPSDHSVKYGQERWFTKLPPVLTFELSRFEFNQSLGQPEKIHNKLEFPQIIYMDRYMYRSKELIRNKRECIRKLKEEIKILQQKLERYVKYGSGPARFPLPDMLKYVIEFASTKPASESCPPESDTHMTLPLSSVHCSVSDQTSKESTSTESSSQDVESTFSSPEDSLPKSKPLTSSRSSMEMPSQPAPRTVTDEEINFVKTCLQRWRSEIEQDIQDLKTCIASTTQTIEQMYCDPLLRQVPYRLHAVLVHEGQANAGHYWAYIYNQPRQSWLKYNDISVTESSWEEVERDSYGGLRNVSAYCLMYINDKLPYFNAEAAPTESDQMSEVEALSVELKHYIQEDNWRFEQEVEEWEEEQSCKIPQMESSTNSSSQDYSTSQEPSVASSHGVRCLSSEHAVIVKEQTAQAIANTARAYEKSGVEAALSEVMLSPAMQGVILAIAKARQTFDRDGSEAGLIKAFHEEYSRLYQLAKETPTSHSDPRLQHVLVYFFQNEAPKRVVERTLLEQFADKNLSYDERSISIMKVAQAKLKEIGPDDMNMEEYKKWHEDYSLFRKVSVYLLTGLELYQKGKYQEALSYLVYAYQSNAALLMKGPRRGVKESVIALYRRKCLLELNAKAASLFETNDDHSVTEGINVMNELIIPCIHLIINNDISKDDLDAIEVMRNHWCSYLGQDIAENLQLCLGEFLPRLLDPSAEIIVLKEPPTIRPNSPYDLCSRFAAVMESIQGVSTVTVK
How it was run: as §1

Measured: log2 ratio of Biotin-Ahx-Ub-VS probe labelling

CC(NC(=O)CCl)c1cccc(Cl)c1 (stereo not given)
inactive: USP16 0.118 | USP19 -0.35 | USP24 -0.342 | USP25 -0.639 | USP28 -0.845
